Holding throughout (experiment): NCI-60 one-dose screen, 48 h (100 = growth as untreated, 0 = no growth, -100 = all killed)
One test has as its system DU-145 prostate. The settings on record: 10 µM unless noted.
The subject of another test is K-562 leukemia. The note with it: 10 µM unless noted.
The next test relates to MALME-3M melanoma. The note with it: 10 µM unless noted.
The next test relates to MDA-MB-231 breast. The settings on record: 10 µM unless noted.
The test system of a further test is RXF 393 renal. The settings on record: 10 µM unless noted.
A further test concerns SF-268 CNS. The note with it: 10 µM unless noted.
For the next test, the system named is SF-295 CNS. The note with it: 10 µM unless noted.
For a further test, the system named is SF-539 CNS. The note with it: 10 µM unless noted.
A further test relates to UACC-257 melanoma. The settings on record: 10 µM.
The next test deals with M14 melanoma. The settings on record: 10 µM unless noted.

The panel holds about 83,000 compounds, 20% with a hit somewhere; the sample as a whole holds those more often.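 Negative percent growth values reflect cell death: -40 means 40% of the cells present at the start died, and -100 means all died.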 Values without a mark were called inactive. The source made the active and inactive calls. The calls were made as follows: active = growth percent below 10; inactive = the rest.

Consider `Cc1ccc(C2=NN(c3ccc(S(=O)(=O)NC(=O)NCc4ccccc4)cc3)C(c3ccc(N(C)C)cc3)C2)c(C)c1` (configuration not stated), for which the growth is 82.7% with DU-145 prostate; 49.6% in the test on K-562 leukemia; 87% with MALME-3M melanoma; 75.7% in the test on MDA-MB-231 breast; 53% in the test on RXF 393 renal; 50.8% with SF-268 CNS. The growth in the test with SF-295 CNS was 52.7%; in the test with SF-539 CNS it was 37.6%; in the test with UACC-257 melanoma, 60.3%; in the test on M14 melanoma, 27.3%.

Take `Cc1ccc2c(c1)C(C)Cc1c(N(C)C)ncnc1N2C` (configuration not stated): the growth is 68.7% with DU-145 prostate; 12.8% in the test on K-562 leukemia; 53.2% in the test with MALME-3M melanoma; 56.3% with MDA-MB-231 breast; 40.1% with RXF 393 renal; 47.3% in the test with SF-268 CNS. In addition, the growth in the test on SF-295 CNS is 6.52% (active); in the test with SF-539 CNS it was 28.3%.

Regarding `COC12CC(=O)C(C(C)=O)=C(O)C1(C)c1c(O)c(C)c(O)c(C(C)=O)c1O2` (configuration not stated), the growth was 90.2% in the test with DU-145 prostate; 70.4% with K-562 leukemia; 90.7% in the test with MALME-3M melanoma; 92.7% with MDA-MB-231 breast; 90.3% in the test with RXF 393 renal; 78.4% in the test with SF-268 CNS. In addition, the growth is 13.3% in the test with SF-295 CNS, 78.5% with SF-539 CNS and 90.7% with UACC-257 melanoma.

For the molecule `CC(=O)OC[Si](C)(C)c1ccccc1`, the growth was 113% with DU-145 prostate; 102% in the test with K-562 leukemia; 110% with MALME-3M melanoma; 105% in the test on MDA-MB-231 breast; 107% with RXF 393 renal; 103% in the test with SF-268 CNS. Moreover, the growth in the test on SF-295 CNS was 91.6%; with SF-539 CNS, 96.2%; in the test with UACC-257 melanoma, 92.3%.

With `COc1ccc(/C=C/c2cc(N3CCOCC3)c3cc(F)c(F)cc3n2)cc1OC`, the growth in the test with DU-145 prostate was 48.3%; in the test with K-562 leukemia, 28.9%; with MALME-3M melanoma it was 49.3%; in the test with MDA-MB-231 breast, 45.9%; in the test on RXF 393 renal, 52.2%; with SF-268 CNS, 31.4%. Further, the growth in the test on SF-295 CNS is 31.4%; in the test on SF-539 CNS, 28.9%; in the test on UACC-257 melanoma, 45.4%.

`O=S(=O)(O)CCl`: the growth in the test on DU-145 prostate was 109%; with K-562 leukemia, 94.6%; in the test on MALME-3M melanoma it was 102%; with MDA-MB-231 breast, 108%; with RXF 393 renal, 107%; in the test with SF-268 CNS it was 100%. Also, the growth was 102% with SF-295 CNS, 101% in the test on SF-539 CNS, 98.5% in the test on UACC-257 melanoma and 97.1% in the test on M14 melanoma.

`O=C(Nc1cccc(Cl)c1)c1cc([N+](=O)[O-])ccc1O`: the growth in the test with DU-145 prostate was 73.2%; with K-562 leukemia it was 27.7%; in the test on MALME-3M melanoma, 22%; with MDA-MB-231 breast, 38%; with RXF 393 renal, 46.2%; in the test on SF-268 CNS, 65%. For the same molecule, the growth was 58.8% with SF-295 CNS and 32.2% with SF-539 CNS.

On to `O=S(=O)(c1ccccc1)n1ccc(-c2ccc3c(c2)CCO3)n1`, for which the growth in the test with DU-145 prostate is 95%; with K-562 leukemia, 56.1%; with MALME-3M melanoma it was 94%; with MDA-MB-231 breast, 82.9%; with RXF 393 renal, 82.9%; with SF-268 CNS, 92.7%. Further, the values for the growth in the test on SF-295 CNS, in the test on SF-539 CNS and in the test with UACC-257 melanoma were 83.3%, 86.7% and 79.9%, respectively.

On to `COc1ccc(/C=C/c2nc(N3CCOCC3)c3cc(F)c(F)cc3n2)cc1OC`, for which the growth is 53.5% with DU-145 prostate; 16.4% with K-562 leukemia; 42.3% with MALME-3M melanoma; 55.4% in the test on MDA-MB-231 breast; 48.6% in the test with RXF 393 renal; 53.5% with SF-268 CNS. Also, the growth is 19.3% with SF-295 CNS, 56.8% in the test on SF-539 CNS, 20.5% with UACC-257 melanoma and 28% with M14 melanoma.

For the molecule `CCn1cc(C(=O)O)c(=O)c2cc(F)c(N3CCN(S(=O)(=O)c4ccc(Cl)cc4Cl)CC3)cc21`, the growth in the test with DU-145 prostate was 11.6%; with K-562 leukemia, 10.9%; in the test on MALME-3M melanoma it was -19.8% (active); with MDA-MB-231 breast it was 25.5%; with RXF 393 renal, 27.9%; in the test with SF-268 CNS, 24.6%. Besides, the growth in the test on SF-295 CNS is -32% (active); with SF-539 CNS, 8.88% (active); in the test with UACC-257 melanoma it was -15.2% (active); in the test with M14 melanoma it was 15.9%.

`C=CCN=C1NC(=O)/C(=C/c2cc(C(C)(C)C)c(O)c(C(C)(C)C)c2)S1`: the growth with DU-145 prostate is 84%; in the test on K-562 leukemia, 30.8%; with MALME-3M melanoma it was 75.4%; with MDA-MB-231 breast it was 86.8%; with RXF 393 renal, 62.4%; with SF-268 CNS, 82%. For the same molecule, the growth with SF-295 CNS was 69.3%; in the test on SF-539 CNS, 87.6%; in the test with UACC-257 melanoma it was 93%; in the test with M14 melanoma, 52.4%.

As for `COc1ccc(C(=O)c2cc(OC)c(OC)c(OC)c2)cc1/C=C/C(=O)c1ccc2c(c1)OCO2`, the growth was 33.8% with DU-145 prostate; 12.9% in the test on K-562 leukemia; 12.5% in the test with MALME-3M melanoma; 11.2% in the test on MDA-MB-231 breast; 17.4% with RXF 393 renal; 8.85% (active) with SF-268 CNS. Also, the growth is 77.3% with SF-295 CNS, -33.8% (active) in the test on SF-539 CNS, 51.3% with UACC-257 melanoma and 25.3% in the test with M14 melanoma.

On to `C[C@]12CC[C@@H]3c4cc(O)c(O)cc4CC[C@H]3[C@@H]1CC[C@@H]2O`, for which the growth with DU-145 prostate was 39.1%; with K-562 leukemia it was 7.32% (active); with MALME-3M melanoma, 16.8%; in the test with MDA-MB-231 breast, 48.1%; with RXF 393 renal it was 28.7%; in the test on SF-268 CNS it was 46.7%. Also, the growth in the test with SF-295 CNS is 35%; in the test with SF-539 CNS it was -1.85% (active); in the test on UACC-257 melanoma, 31.2%; with M14 melanoma, 23.4%.

Take `CCCCCCCCCCn1cc[n+](C)c1`: the growth was 75.4% in the test with DU-145 prostate; 64.2% in the test with K-562 leukemia; 8.94% (active) with MALME-3M melanoma; 41.5% in the test with MDA-MB-231 breast; -20.8% (active) in the test with RXF 393 renal; 58.7% in the test on SF-268 CNS. Moreover, the growth is 9.99% (active) with SF-295 CNS, 30.5% in the test with SF-539 CNS, -12.4% (active) in the test with UACC-257 melanoma and 24.6% in the test with M14 melanoma.

For the origin of these results see PubChem BioAssay (NCI).
